High-throughput results: PubChem BioAssay, several laboratories
Compounds with a hit are over-represented: about 3.5% of the library has one in this group of screens.
Mtb UGM inh: Mtb UDP-galactopyranose mutase inhibition; purified UGM, fluorescence polarization probe displacement; inhibition, % at 10 µM; 320,000 compounds, 0.06% hits; AID 504406; in the data active means inhibition above about 10%, passing the limit was not always enough
Rv3671c inh: Rv3671c (M. tuberculosis) protease inhibition; AID 2606; inhibition, % at 5.96 µM; 320,000 compounds, 0.048% hits; P9WHR9; in the data active means inhibition above about 38%;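 further: extracellular domain of Rv3671c used as enzyme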
Mtb hypoxia inh: inhibitors of hypoxia-regulated fluorescent reporter in Mycobacterium tuberculosis. M. tuberculosis hypoxia-regulated fluorescent reporter, fluorescence. 300,000 compounds, 0.1% hits. fluorescence inhibition, % (test concentration not listed); in the data active means fluorescence inhibition mostly above about 23%, no sharp cut-off; inactive means mostly below about 17%
FBA Mtb inh: Mtb fructose-bisphosphate aldolase inhibition; P9WQA3; purified M. tuberculosis FBA, fluorescence read-out; inhibition, % at 1 µM; 360,000 compounds, 2.3% hits; AID 588726; in the data active means inhibition above about 27%
Target sequence (P9WQA3 whole entry, looked up): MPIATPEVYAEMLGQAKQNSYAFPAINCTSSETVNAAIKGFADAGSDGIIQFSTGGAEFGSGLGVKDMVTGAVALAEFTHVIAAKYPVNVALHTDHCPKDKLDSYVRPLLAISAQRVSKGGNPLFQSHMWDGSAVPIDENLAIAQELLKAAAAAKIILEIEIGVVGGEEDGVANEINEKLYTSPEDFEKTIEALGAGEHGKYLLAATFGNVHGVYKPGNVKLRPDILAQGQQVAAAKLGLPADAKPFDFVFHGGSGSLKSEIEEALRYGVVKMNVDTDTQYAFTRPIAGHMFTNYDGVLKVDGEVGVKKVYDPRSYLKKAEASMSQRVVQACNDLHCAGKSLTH
FadD28 binding: M. tuberculosis FadD28 bisubstrate binding inhibition; FadD28 bisubstrate probe binding, fluorescence polarization; inhibition, % at 12.5 µM; 360,000 compounds, 0.22% hits; AID 588549; in the data active means inhibition above about 8.5%, passing the limit was not always enough
GDH-TPI inh: counter-screen for M. tuberculosis FBA inhibitors: GDH-TPI coupled enzymes. 360,000 compounds, 1.2% hits. AID 588335. inhibition, % at 4.8 µM. GDH-TPI coupled enzyme counterscreen, NADH absorbance; in the data active means inhibition above about 30%
Of the large screens only hits and unclear results are named; the others gave an inactive call.

Cc1ccc(S(=O)(=O)N2C(c3cccc(C)c3)CC=C(C(=O)O)C2c2ccccc2F)cc1 (configuration not stated)	none (no result: Mtb UGM inh, Rv3671c inh, FBA Mtb inh, FadD28 binding, GDH-TPI inh)
Cn1cccc1/C=N/NC(=O)c1cc(-c2cccs2)nc2ccccc12	GDH-TPI inh 31 (no result: Mtb hypoxia inh)
COc1ccc(C(=O)/C=C/Nc2c(C)n(C)n(-c3ccccc3)c2=O)cc1OC	GDH-TPI inh 35 (no result: Mtb hypoxia inh)
CC(NC(=O)CCC1CCC(=O)N1)c1ccccc1 (configuration not stated)	none (no result: Mtb UGM inh, Rv3671c inh, FBA Mtb inh, FadD28 binding, GDH-TPI inh)
Cc1c(O)ccc2c(=O)c(-c3nncn3-c3ccccc3)coc12	none
CCC1=C(OC(=O)N(CC)CC)N2C(=O)OC(=NCC3CC3)[C@]2(Cc2ccccc2)C2C1=CCC1C(=O)N(C)C(=O)C12 (some centres not stated)	none (no result: Mtb UGM inh, Rv3671c inh, FBA Mtb inh, FadD28 binding, GDH-TPI inh)
CCOc1cc(C=C2SC(=S)NC2=O)ccc1OC(=O)c1ccco1	none (no result: Mtb UGM inh, Rv3671c inh, FBA Mtb inh, FadD28 binding, GDH-TPI inh)
CCN(CC)c1ccc(/C=N/NC(=O)Cc2cccs2)c(O)c1	FadD28 binding inconclusive, GDH-TPI inh 38 (no result: Mtb hypoxia inh)
Cc1cc(NS(=O)(=O)c2ccc(NC(=O)c3ccc([N+](=O)[O-])s3)cc2)nc(C)n1	GDH-TPI inh 31 (not shown: Mtb hypoxia inh)
O=C(N/N=C/c1ccc2ncccc2c1)c1cc(-c2cccs2)nc2ccccc12	GDH-TPI inh 39 (no result: Mtb hypoxia inh)
COc1ccccc1/C=C/C=NNC(=O)CN1CCN(S(=O)(=O)c2ccc(C)cc2)CC1	none (no result: Mtb UGM inh, Rv3671c inh, FBA Mtb inh, FadD28 binding, GDH-TPI inh)
CCCCNc1c(-c2cccc(-c3cc(C(C)=O)cs3)c2)nc2cc(C)ccn12	GDH-TPI inh 33
N/C(=N\NC(=O)c1cccs1)c1cc2ccccc2oc1=O	GDH-TPI inh 42 (no result: Mtb hypoxia inh)
CCCCCC(=O)N1CCN(CCN=CC2=C(O)CC(c3ccc(OC)cc3)CC2=O)CC1 (configuration not stated)	none
COc1ccccc1/C=C/C=N/NC(=O)Cc1cccs1	GDH-TPI inh 32.2 (no result: Mtb hypoxia inh)
Cc1cc(C)c2c(n1)nn1c(N3CCN(Cc4ccccc4)CC3)cc(C)nc21	FBA Mtb inh 114 (no result: Mtb UGM inh, Rv3671c inh)
O=C1CCC=CCC(CC(=O)N(CCO)Cc2ccccc2)C(=O)NC(Cc2ccccc2)CO1 (configuration not stated)	none (no result: Mtb UGM inh, Rv3671c inh, FBA Mtb inh, FadD28 binding, GDH-TPI inh)
COc1ccc(NC(=O)/C(C#N)=C\c2ccc(OCc3ccc(C(=O)O)cc3)c(OC)c2)cc1	none
CCN(/N=C/c1ccc(Cl)cc1)c1cc(=O)n(C)c(=O)[nH]1	GDH-TPI inh 51 (no result: Mtb hypoxia inh)
CC(=NNC(=O)CC1N=C(Cc2ccccc2)NNC1=O)c1ccc(Br)cc1 (configuration not stated)	none (no result: Mtb UGM inh, Rv3671c inh, FBA Mtb inh, FadD28 binding, GDH-TPI inh)
CC(=NNC(=O)c1ccc2c(c1)OCO2)c1ccc(NC(=O)C(F)(F)F)cc1	none (no result: Mtb UGM inh, Rv3671c inh, FBA Mtb inh, FadD28 binding, GDH-TPI inh)
Cc1noc(C)c1NC(=O)Nc1ccc2c(c1)CC(=O)N(C(C)CO)CC(C)C(CN(C)C(=O)Nc1cccc3ccccc13)O2 (configuration not stated)	none (no result: Mtb UGM inh, Rv3671c inh, FBA Mtb inh, FadD28 binding, GDH-TPI inh)
COc1cc(C(=O)NCCNc2nc3cc(C)ccc3cc2C#N)cc(OC)c1OC	none
Cc1c(C(=O)OCC(=O)N2CCCC(C)C2)oc2ccccc12 (configuration not stated)	none
Cc1ccsc1/C=N/N=C/c1sccc1C	GDH-TPI inh 33.3 (no result: Mtb hypoxia inh)
Cc1c(NC(=S)NC(=O)c2ccc(-c3ccc(Cl)cc3)o2)cccc1C(=O)O	GDH-TPI inh 32
C=CCOc1ccc(/C=C2\SC(=S)N(C(C(=O)O)c3ccccc3)C2=O)cc1 (configuration not stated)	FadD28 binding 14 (no result: Mtb UGM inh, Rv3671c inh)
Cc1ccc(C2=NN(C(=O)c3cccs3)C(c3ccccc3O)C2)cc1 (configuration not stated)	none
COc1cc(/C=C2\CC/C(=C\c3cc(OC)c(OC)c(OC)c3)C2=O)cc(OC)c1OC	none (no result: Mtb hypoxia inh)
COc1ccc(C(=O)N/C(=C\c2cccs2)c2nc3ccccc3[nH]2)cc1OC	GDH-TPI inh 49
C#CCOCCOCCOCCNc1nc(N2CCN(C(=O)C(CCCCN)n3cc(C(N)C(C)CC)nn3)CC2)nc(N2CCN(C(=O)C(Cc3cc4ccccc4[nH]3)n3cc(C(N)C(C)CC)nn3)CC2)n1 (configuration not stated)	none (no result: Mtb UGM inh, Rv3671c inh, FBA Mtb inh, FadD28 binding, GDH-TPI inh)
C/C(=N/NC(=O)c1ccco1)c1ccc(Br)s1	GDH-TPI inh 43.0 (no result: Rv3671c inh, Mtb hypoxia inh, FadD28 binding)
CC(C)N(Cc1c(O)ccc2c(=O)c(-c3ccc(Cl)cc3)coc12)C(C)C	none
Cc1cc(C)c2cc(C#N)c(NCCNC(=S)NCCCN3CCOCC3)nc2c1	none
CN(C)c1ccc(/C=N/NC(=O)C(=O)/C=C2\NC3(CCCC3)Cc3ccccc32)cc1	GDH-TPI inh 31 (no result: Mtb hypoxia inh)
CCNc1nc2nc3ccc(C)cn3c(=O)c2cc1C(=O)NCC1CCCO1 (configuration not stated)	FBA Mtb inh active
CCOc1ccc(NC(=O)c2ccc3[nH]c(=O)c(=O)[nH]c3c2)cc1	GDH-TPI inh 32
